Among all 2,000 compounds or so, about 190 (9.5%) were called active. Inconclusive results (about 14%) are left out.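 How the source made its calls: active means fitted activation curve crossing 40% at a concentration no higher than the sample's top valid tested dose; inconclusive means flat fitted curve at 30% to 70% activation, or poor curve fit; inactive means signal decrease, flat curve within 30%, or the rest.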 Only a sample is shown.
experiment: HSF-1 reporter activators over prolonged exposure, confirmation, cell-based, mouse, luciferase, cherry-pick, dose (AID 602296); details: NIH3T3-HGL HSF-1 response element luciferase, 48 h; series mostly up to 26 µM;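 further: test compounds applied by themselves with no MG132 co-treatment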

Structure (SMILES)	outcome
Brc1ccc2c(c1)C(c1cccnc1)=NNC(c1cccs1)=N2	inactive
Cc1ccc(-n2c(C)cc(C(=O)COc3c(CO)cc(F)cc3CO)c2C)cc1C	inactive
Cc1c(NC(=O)CSc2nnc3c4ccccc4n(CCc4ccccc4)c3n2)c(=O)n(-c2ccccc2)n1C	inactive
CC(=O)Nc1ccc(N2C(=O)C3C4CC(=O)C(c5ccccc54)C3C2=O)cc1 (stereo not given)	inactive
O=c1[nH]c(CSc2ccccn2)nc2c1oc1ccccc12	inactive
C=CCn1c(COc2ccc(CC)cc2)nnc1SC/C(O)=C(\C#N)c1nc2ccccc2[nH]1	inactive
S=C(NCCSCc1ccc(Cl)c(Cl)c1)Nc1ccccc1	inactive
O=C(CSC1=NCCN1)Nc1cccc(C(F)(F)F)c1	inactive
CC1(C)CC(=O)C2=C(C1)N1C(=C(C#N)C2c2ccc(Cl)cc2)N=C(N)c2ccccc21 (stereo not given)	inactive
O=C(CNS(=O)(=O)c1ccc(Br)s1)NCc1ccccc1	inactive
Cc1ccc(CNC(=O)Cn2ccc3ccccc3c2=O)o1	inactive
CNC(=O)N(O)C1N(/N=C/c2c(F)cccc2Cl)C(=S)SC1(C)C (stereo not given)	inactive
FC(F)(F)c1ccc(Sc2nnc(-c3cccs3)n2CC2CCCO2)nc1 (stereo not given)	inactive
Clc1ccc(CCNc2nc3ccccc3n3nnnc23)cc1	inactive
O=C(Nc1cccc(Cl)c1)N1CCC(CO)(CCOc2ccccc2)CC1	inactive
COc1ccc(/C=C/C(=O)c2ccc(O)cc2)cc1COc1ccc(F)cc1	inactive
Oc1cc(-c2ccccc2)c2ccccc2c1	inactive
Cc1nc2cc3nc(C(F)(F)F)[nH]c3cc2[nH]1	inactive
COc1ccccc1CCC(=O)OCC(=O)Nc1c(Br)cc(C)cc1Br	inactive
O=C(NCCc1ccc(O)c(O)c1)C1COc2ccccc2O1 (stereo not given)	inactive
CC(NC(=O)c1ccc(C(C)(C)C)cc1)C(c1cccs1)N1CCOCC1 (stereo not given)	inactive
CCNC(=O)C(=O)NCc1ccncc1	inactive
CCn1cnc2c1c(=O)n(Cc1nnc3n1-c1ccccc1SC3)c(=O)n2Cc1ccccc1	inactive
N#Cc1cc(Cl)c(NCC2CCCO2)cc1C#N (stereo not given)	inactive
Cc1ccc(S(=O)(=O)NNC(=O)c2sc3nc(C)cc(C)c3c2-n2cccc2)cc1	inactive
Clc1ccc(CO/N=C/c2c(-c3ccccc3)nc3n2CCS3)c(Cl)c1	inactive
Cc1ccc(-c2nc3ccccc3[nH]2)cc1NC(=O)c1ccc2c(c1)OCO2	inactive

Structure (SMILES)	outcome
COc1cccc(NC=C2C(=O)OC3(CCCCC3)OC2=O)c1	inactive
Cc1sc2nc(CSc3cccc(C(F)(F)F)c3)[nH]c(=O)c2c1C	inactive
COc1ccc(N2C(=O)CC(Sc3nnnn3-c3ccc(F)cc3)C2=O)cc1 (stereo not given)	inactive
CC(C(=O)Nc1ccccc1Br)N1c2cccc3cccc(c23)S1(=O)=O (stereo not given)	inactive
CC(=O)c1ccc(N2CCN(C(=O)c3n[nH]c4ccccc34)CC2)cc1	inactive
Cc1ccc(C(=O)Cn2nnc(-c3ccccc3-n3cnnn3)n2)cc1	inactive
COc1ccccc1NC(=O)C1=C(C)NC2=C(C(=O)CC(c3ccc(OC)c(OC)c3)C2)C1c1coc2ccccc2c1=O (stereo not given)	inactive
Cc1ccc(S(=O)(=O)N(C)c2ccc(C)c([N+](=O)[O-])c2)cc1	inactive
CCOC(=O)C1=C(C)Nc2nc3ccccc3n2C1c1ccncc1 (stereo not given)	inactive
COc1ccc(NC(=O)C(NCC(C)C)c2ccccc2)cc1Cl (stereo not given)	inactive
O=S(=O)(c1ccc(-n2cnnn2)cc1)N1CCNCC1	inactive
CCCCCCCCCCCC(=O)c1c(O)cccc1O	inactive
O=C(NC1CCCN(Cc2ccccc2F)C1)c1cccs1 (stereo not given)	inactive
O=C(O)c1cc([N+](=O)[O-])c(NCCC2=CCCCC2)c([N+](=O)[O-])c1	inactive
O=C(Nc1cccc(Cl)c1)C1CCCN(S(=O)(=O)c2ccc(F)cc2)C1 (stereo not given)	inactive
COC(=O)Nc1ccc(S(=O)(=O)Nc2cccc3ccccc23)cc1	inactive
O=C(CCn1c(=O)oc2ccccc21)Nc1ccccc1	inactive
CC1(C)Cc2nc(NCCN3CCOCC3)c(C#N)cc2CO1	inactive
CC(=O)C1=C(O)C(=O)N(c2nccs2)C1c1ccccc1 (stereo not given)	inactive
Cc1[nH]nc(-c2ccc(O)c(C)c2O)c1-c1cnn(-c2ccccc2)c1	inactive
CCOC(=O)C1=C(C)Nc2ncnn2C1c1ccc2c(c1)OCO2 (stereo not given)	inactive
COCCCNC(=O)c1c[nH]c2ccc(S(=O)(=O)N3CCc4ccccc43)cc2c1=O	inactive
NS(=O)(=O)c1ccc(CCNC(=O)c2ccc([N+](=O)[O-])s2)cc1	inactive
CC(=O)Cc1cc(O)c2ccccc2c1OC(=O)c1ccccc1	inactive
O=C1CC(NNc2ccccc2)C(=O)N1c1ccccc1 (stereo not given)	inactive
CCOC(=O)c1c(NC(=O)c2nn(CC)cc2Br)c(C#N)nn1-c1ccccc1	inactive
Cc1cc(NC(=O)c2cc(C)on2)n(-c2ccccc2)n1	inactive

Structure (SMILES)	outcome
Cc1oc2ccc(NS(=O)(=O)c3ccc(C(C)(C)C)cc3)cc2c1C(=O)Nc1ccccc1	inactive
CCCc1[nH]nc2c1C(c1cc(OC)ccc1F)C(C#N)=C(N)O2 (stereo not given)	inactive
O=C(CN1C(=O)NC(Cc2c[nH]c3ccccc23)C1=O)Nc1cccc(S(=O)(=O)N2CCOCC2)c1 (stereo not given)	inactive
CCOC(=O)C(C)(C)N(Cc1ccc(C)cc1)S(=O)(=O)c1ccc(Cl)c([N+](=O)[O-])c1	inactive
Oc1ccc(-c2cnc(-c3ccc(O)cc3)nc2)cc1	inactive
Cc1cccc2cc(CN(Cc3ccco3)C(c3nnnn3CCc3ccccc3)C(C)C)c(=O)[nH]c12 (stereo not given)	inactive
COCCNC(=O)c1cccc(OC2CCN(Cc3ccc(Cl)c(F)c3)CC2)c1	inactive
CCCCOCCCN1CC(=O)N2[C@@H](Cc3c([nH]c4ccccc34)C2(C)C)C1=O	inactive
Cc1ccc(-c2cc(C(F)(F)F)c(C#N)c(SCC(=O)O)n2)cc1	inactive
CCOC(=O)C1=C(c2ccccc2)NC(=O)NC1c1cc(Br)c(O)c(OC)c1 (stereo not given)	inactive
CCCn1nc([N+](=O)[O-])c(C(C#N)c2nc3ccccc3o2)c(Cl)c1=O (stereo not given)	inactive
O=C(COC(=O)c1ccc(S(=O)(=O)NCc2ccco2)cc1)Nc1ccccc1OC(F)F	inactive
Cc1cc(C)nc(Sc2nc(Cl)nc(N(c3ccccc3)c3ccccc3)n2)n1	inactive
COc1cc(-c2nc(-c3ccc4c(c3)-c3ccccc3S4(=O)=O)c(-c3ccccc3)[nH]2)cc(OC)c1O	inactive
CCC(=O)Nc1c(S(=O)(=O)c2ccccc2)c2nc3ccccc3nc2n1C(C)c1ccccc1 (stereo not given)	inactive
CCOc1cc(/C=C2/C(=O)ON=C2C)ccc1OCc1ccc(F)cc1	inactive
O=C(CSc1ncn[nH]1)c1cccc([N+](=O)[O-])c1	inactive
COc1cc(-c2nnc3sc(Cc4ccc(Cl)cc4)nn23)cc(OC)c1OC	inactive
O=C(CN(C(=O)c1csnn1)c1ccc(F)c(Cl)c1)NCc1ccc(F)cc1	inactive
CC(C)(C)Cc1nc2ccccc2n1CCc1ccccc1	inactive
COC(=O)c1ccc(CSc2nc3ccccc3c(=O)n2CC(C)C)o1	inactive
CC(c1ccc(F)cc1)n1c(Cn2ncc3ccccc3c2=O)n[nH]c1=S (stereo not given)	inactive
OC(CNCc1ccco1)Cn1c2ccc(Br)cc2c2cc(Br)ccc21 (stereo not given)	inactive
COc1ccccc1N1CCN(C(=O)c2ccc3c(=O)n(Cc4ccco4)c(=S)[nH]c3c2)CC1	inactive
CCCCNC(=S)N(Cc1ccco1)Cc1cc2cc3c(cc2[nH]c1=O)OCCO3	inactive
O=C1N/C(=C\c2ccc(O)cc2)C(O)=C1C=NCc1ccccc1	inactive
Cc1cccc(C(C#N)c2ccc(Cl)nn2)c1 (stereo not given)	inactive

Structure (SMILES)	outcome
COc1ccc2[nH]c(C)c(CCNc3ccc(C(F)(F)F)cc3[N+](=O)[O-])c2c1	inactive
O=S(=O)(c1ccccc1)c1ncc(C(F)(F)F)cc1Cl	inactive
O=C(CCCn1c(=S)[nH]c2ccc(Br)cc2c1=O)NCC1CCCO1 (stereo not given)	inactive
COc1ccc(C(=O)N(C)CC(O)c2ccccc2)cc1OC1CCN(C(C)=O)CC1 (stereo not given)	inactive
O=C1c2ccccc2-c2onc3ccc(N4CCCC4)c1c23	inactive
COC(=O)Cc1ccc(NC(=O)c2ccc(C)c(C)c2)cc1	inactive
CCOC(=O)c1c(S(=O)(=O)NCC2CCN(CCc3cccs3)CC2)c(C)n(C)c1C	inactive
Cc1nn(C)c(Oc2ccccc2)c1CCNS(=O)(=O)c1ccc(Cl)cc1	inactive
CN1C(=O)C2(c3ccccc31)N(C)CC(c1ccccn1)C21SC(=S)N(Cc2ccco2)C1=O (stereo not given)	inactive
COC(=O)C1=C(C)NC(=S)NC1c1ccc(-c2cccc(Cl)c2)o1 (stereo not given)	inactive
Cc1ccc(C(c2c(C)nn(-c3ccccc3)c2N)c2c(C)nn(-c3ccccc3)c2N)cc1	inactive
COc1cc(CNC2CCCC2)cc(OC)c1	inactive
CCn1c(SCC(=O)N2CCOCC2)nc2oc3c(Cl)cc(Cl)cc3c(=O)c2c1=O	inactive
CC(=O)c1ccc(NC(=O)CCCN2C(=O)/C(=C/C(C)=C/c3ccccc3)SC2=S)cc1	inactive
Cc1noc(C)c1COC(=O)c1ccccc1Oc1ccccc1	inactive
CCc1nnc(NC(=O)C(NC(=O)c2ccccc2Cl)C(C)C)s1 (stereo not given)	inactive
COC(=O)c1sccc1NC(=O)Nc1cccc(F)c1	inactive
Cc1cc(SCC(=O)N/N=C/c2ccc(O)c(O)c2)c(C)cc1Br	inactive
Cn1c(SCc2cccc(C(F)(F)F)c2)nnc1-c1ccco1	inactive
Clc1ccc(CSc2nnc(-c3sccc3-n3cccc3)o2)cc1	inactive
Fc1ccc(Sc2ccccc2CNC2=NCCN2)cc1	inactive
O=S(=O)(c1ccc(Cl)c(NC(=S)N/N=C/c2ccc(O)cc2)c1)N1CCOCC1	inactive
O=c1c(Cl)cc(Cl)nn1-c1ccccc1	inactive
CCc1cc2c(SCC#N)ncnc2s1	inactive

Reference: PubChem BioAssay AID602296 (Broad Institute, 2012)
